Reference: PubChem BioAssay AID1159580 (chemical genetic matrix, 2015)
Several values for one entry are separate records, joined by “and”; a condition that tells them apart may be missing. Equal values may be shown once. In all, about 5,500 compounds went through this assay and about 2,000 (36%) were called active. Roughly 18% stayed inconclusive and do not appear here. Rule as the data show it: active = normalized growth mostly below about 0.91 (no sharp cut-off); inconclusive = no clear call, values can overlap the other calls; inactive = mostly above about 0.92. The list shows a part of the results.

Assay: chemical genetic growth profiling, strain panel (AID 1159580);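 also: tested at 20 µM; growth read once vehicle control cultures reached saturation at 30 °C; 1 = growth at the plate median or of vehicle wells; lower values mean less growth of the strain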
Conditions: S. cerevisiae deletion strains, growth OD

Measured: normalized growth

COc1ccc(/C=C/c2cc(O)cc(O)c2)cc1
active: locus YDL074C, strain BRE1, stronger effect = lower value 0.725 | locus YDL192W, strain arf1, stronger effect = lower value 0.729 | locus YDR101C, strain arx1, stronger effect = lower value 0.878 | locus YDR502C, strain sam2, stronger effect = lower value 0.846 | locus YEL061C, strain CIN8, stronger effect = lower value 0.864 | locus YER167W, strain BCK2, stronger effect = lower value 0.872 | locus YGL086W, strain mad1, stronger effect = lower value 0.854 | locus YGR078C, strain PAC10, stronger effect = lower value 0.803 | locus YGR135W, strain pre9, stronger effect = lower value 0.86 | locus YGR252W, strain gcn5, stronger effect = lower value 0.687 | locus YHR129C, strain ARP1, stronger effect = lower value 0.857 | locus YHR200W, strain rpn10, stronger effect = lower value 0.879 | locus YIL066C, strain RNR3, stronger effect = lower value 0.841
0.709 (active) and 0.967 (inactive): locus YJL095W, strain BCK1, stronger effect = lower value
inactive: locus YAL021C, strain ccr4, stronger effect = lower value 0.984 | locus YAL026C, strain drs2, stronger effect = lower value 1.01 | locus YAL030W, strain snc1, stronger effect = lower value 1.01 | locus YBL061C, strain skt5, stronger effect = lower value 1.01 | locus YBR009C, strain hhf1, stronger effect = lower value 1 | locus YBR021W, strain FUR4, stronger effect = lower value 0.949 | locus YBR023C, strain chs3, stronger effect = lower value 1 | locus YBR171W, strain sec66, stronger effect = lower value 1.02 | locus YBR229C, strain ROT2, stronger effect = lower value 0.978 | locus YBR231C, strain swc5, stronger effect = lower value 1 | locus YBR279W, strain paf1, stronger effect = lower value 1 | locus YCL011C, strain gbp2, stronger effect = lower value 0.991 | locus YCL016C, strain dcc1, stronger effect = lower value 1 | locus YCL029C, strain bik1, stronger effect = lower value 0.931 | locus YCL061C, strain MRC1, stronger effect = lower value 0.999 | locus YCL069W, strain vba3, stronger effect = lower value 1.01 | locus YCR088W, strain abp1, stronger effect = lower value 1 | locus YDL005C, strain med2, stronger effect = lower value 1.01 | locus YDL035C, strain GPR1, stronger effect = lower value 0.868 | locus YDL040C, strain nat1, stronger effect = lower value 1.01 | locus YDL101C, strain DUN1, stronger effect = lower value 0.949 | locus YDL134C, strain PPH21, stronger effect = lower value 0.895 | locus YDL185W, strain tfp1, stronger effect = lower value 0.976 | locus YDR001C, strain nth1, stronger effect = lower value 1.01 | locus YDR069C, strain doa4, stronger effect = lower value 1.02 | locus YDR137W, strain rgp1, stronger effect = lower value 1.02 | locus YDR159W, strain sac3, stronger effect = lower value 1.01 | locus YDR162C, strain NBP2, stronger effect = lower value 0.866 | locus YDR195W, strain ref2 1.06 | locus YDR297W, strain sur2, stronger effect = lower value 1 | locus YDR318W, strain mcm21, stronger effect = lower value 0.919 | locus YDR334W, strain swr1, stronger effect = lower value 1.02 | locus YDR335W, strain msn5, stronger effect = lower value 0.999 | locus YDR388W, stronger effect = lower value 0.962 | locus YDR392W, strain spt3, stronger effect = lower value 0.982 | locus YEL003W, strain gim4, stronger effect = lower value 1.01 | locus YEL037C, strain rad23, stronger effect = lower value 1.01 | locus YEL061C, strain CIN8 (second series), stronger effect = lower value 1.01 | locus YER015W, strain faa2, stronger effect = lower value 0.998 | locus YER016W, strain bim1, stronger effect = lower value 1.01 | locus YER110C, stronger effect = lower value 0.956 | locus YER111C, strain swi4, stronger effect = lower value 1.01 | locus YER155C, strain BEM2 (second series), stronger effect = lower value 1 | locus YER155C, strain BEM2, stronger effect = lower value 0.945 | locus YFR010W, strain ubp6, stronger effect = lower value 1.01 | locus YGL078C, strain dbp3, stronger effect = lower value 0.946 | locus YGL167C, strain pmr1, stronger effect = lower value 1.01 | locus YGL173C, strain kem1, stronger effect = lower value 1.02 | locus YGL227W, strain vid30, stronger effect = lower value 1.01 | locus YGL240W, strain doc1, stronger effect = lower value 1 | locus YGL248W, strain PDE1, stronger effect = lower value 0.907 | locus YGL253W, strain hxk2, stronger effect = lower value 1.01 | locus YHR013C, strain ard1, stronger effect = lower value 1 | locus YHR027C, strain rpn1, stronger effect = lower value 0.998 | locus YHR079C, strain IRE1 (second series), stronger effect = lower value 0.974 | locus YHR079C, strain IRE1, stronger effect = lower value 1.01 | locus YHR094C, strain hxt1, stronger effect = lower value 0.96 | locus YHR142W, strain chs7, stronger effect = lower value 0.99 | locus YIL073C, strain SPO22, stronger effect = lower value 0.896 | locus YIL125W, strain kgd1, stronger effect = lower value 0.955 | locus YIR030C, strain dcg1, stronger effect = lower value 0.957 | locus YJL092W, strain hpr5, stronger effect = lower value 1.01 | locus YJL095W, strain BCK1 (second series), stronger effect = lower value 1.01 | locus YJL115W, strain asf1, stronger effect = lower value 1.01 | locus YJL129C, strain trk1, stronger effect = lower value 0.986 | locus YJL134W, strain LCB3, stronger effect = lower value 0.983 | locus YJL154C, strain vps35, stronger effect = lower value 1.01 | locus YJL164C, strain tpk1, stronger effect = lower value 0.986 | locus YJL166W, strain qcr8, stronger effect = lower value 1 | locus YJL168C, strain set2, stronger effect = lower value 0.969 | locus YJL187C, strain SWE1 (second series), stronger effect = lower value 0.89 | locus YJL187C, strain SWE1, stronger effect = lower value 0.997
0.863 (active) and 1.04 (inactive): locus YHR030C, strain SLT2, stronger effect = lower value
